The values below come from PubChem BioAssay (NCI).

Experiment in all cases: NCI-60 one-dose screen, 48 h (100 = growth as untreated, 0 = no growth, -100 = all killed)
Conditions in all cases: 10 µM

The test system of test [1] is NCI-H23 lung.
The test system of test [2] is NCI-H226 lung.
Test [3] concerns NCI-H322M lung.
Test [4] relates to HOP-62 NSCLC.
The subject of test [5] is NCI-H460 lung.
The test system of test [6] is HOP-92 NSCLC.
Test [7] concerns NCI-H522 lung.
The test system of test [8] is A549/ATCC NSCLC.
The test system of test [9] is 786-0 renal.
In test [10] the test system is COLO 205 colon.

Compounds without any hit were thinned out: in the full panel of roughly 83,000, 20% have a hit.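 Activity criterion: percent growth below 10, measured after cells in 96-well plates were exposed to a single compound concentration for 48 hours.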 Unmarked numbers belong to inactive results. Active and inactive are the calls of the source.

For the compound `O=[N+]([O-])c1ccc(N=Nc2ccccc2)cc1`, the growth was 90.4% in [1]; 89.4% in [2]; 80% in test [3]; 96.4% in test [4]; 120% in [5]; 94% in [6]. Besides, the growth in test [7] is 81.1%; in test [8], 89%; in [9], 92%.
As to `CCCCNC1(C#N)CCN(Cc2ccccc2)CC1`, the growth in test [1] is 86.8%; in test [2], 104%; in test [3], 98.8%; in [4], 87%; in test [5] it was 110%; in test [6], 90.4%. Moreover, the results for the growth in test [7], in [8] and in test [9] were 84.9%, 110% and 84.5%, respectively.
In the case of `CC(=O)c1ccc(C(C)(C)C)cc1`, the growth in [1] was 95.7%; in test [2], 98.4%; in test [3], 104%; in test [4] it was 91.9%; in [5] it was 106%; in test [6], 80.6%. In addition, the growth in [7] is 99.6%; in test [8], 101%; in test [9], 100%.
`S=C(Nc1ccccc1)N1CCCCC1`: the growth in [1] is 99.9%; in [2], 89.6%; in test [3], 99%; in test [4] it was 90.9%; in test [5], 110%; in test [6] it was 93.3%. In addition, the figures for the growth in test [7], in test [8] and in test [9] were 94.9%, 99.2% and 102%, respectively.
For the compound `O=[N+]([O-])c1cccc(C(F)(F)F)c1`, the growth in [1] was 101%; in [2], 98.5%; in test [3] it was 132%; in [4], 96.9%; in test [5], 98.1%; in test [6] it was 87.8%. Moreover, the growth in test [7] was 85.5%; in [8], 94.7%; in [9], 107%; in [10] it was 108%.
Take `CCOc1ccc2[nH]c(=S)sc2c1`: the growth is 94.4% in test [1]; 109% in test [2]; 105% in test [3]; 99.1% in [4]; 110% in test [5]; 82.2% in test [6]. Besides, the growth in test [7] is 104%; in test [8], 103%; in test [9] it was 99.7%; in test [10], 112%.
Turning to `Cc1cc(N)c(S(=O)(=O)O)c(N)c1`, the growth in test [1] was 97%; in [2], 99.6%; in [3], 101%; in [4], 94.9%; in test [5] it was 104%; in test [6] it was 47.1%. Further, the values for the growth in [7], in test [8] and in [9] were 87.9%, 109% and 105%, respectively.
For `O=C(Cc1nc2ccc([N+](=O)[O-])cc2nc1CC(=O)c1cccnc1)c1cccnc1`, the growth is 52.7% in [1]; 52.2% in test [2]; 51% in test [3]; 25.6% in test [4]; 48.1% in [5]; 69.8% in test [6]. Moreover, the growth was 18.5% in [7], 64.8% in [8], 15.8% in test [9] and 121% in test [10].
In the case of `CC(C)C(C#N)(C(C)C)C(C)C`, the growth is 104% in test [1]; 104% in test [2]; 107% in test [3]; 101% in [4]; 102% in test [5]; 95.5% in test [6]. In addition, the growth was 92% in test [7], 97.1% in test [8], 113% in test [9] and 109% in [10].
Regarding `Cc1cc(N)ccc1-c1ccc(N)cc1C`, the growth in test [1] was 92.8%; in test [2] it was 102%; in [3], 104%; in [4], 89.9%; in test [5], 104%; in [6], 47.6%. In addition, the growth was 96.9% in test [7], 92.8% in test [8], 101% in test [9] and 103% in [10].
For the compound `CO[C@H]1C[C@@H]2CC[C@@H](C)[C@@](O)(O2)C(=O)C(=O)N2CCCC[C@H]2C(=O)O[C@H]([C@H](C)C[C@@H]2CC[C@@H](O)[C@H](OC)C2)CC(=O)[C@H](C)C=C(C)[C@@H](O)[C@@H](OC)C(=O)[C@H](C)C[C@H](C)/C=C/C=C/C=C1C`, the growth was 45.4% in test [1]; 62.2% in test [2]; 71.6% in test [3]; 60.7% in [4]; 45.1% in test [5]; 30.7% in test [6]. Moreover, the growth was 53.8% in test [7], 39% in test [8], 46.9% in test [9] and 61.3% in [10].
In the case of `CC(C)COC(=O)COC(=O)OCCOCCOC(=O)OCC(=O)OCC(C)C`, the growth in test [1] was 100%; in test [2] it was 100%; in test [3], 118%; in [4] it was 98.1%; in test [5] it was 114%; in [6], 95.7%. In addition, the growth in [7] was 95.9%; in test [8], 109%; in test [9], 103%; in test [10], 117%.
Regarding `COc1ccccc1C1OC2=Nc3cc(C)c(C)cc3NC2C1=O` (stereo not given), the growth is 79% in [1]; 21.7% in [2]; 80.3% in test [3]; 47.9% in [4]; 14.1% in [5]; 67.7% in test [6]. In addition, the growth in [7] is 91%; in test [8], 67.6%; in test [9], 14%; in test [10], 79.1%.
As to `C/C(=C\c1cc(Cl)ccc1OCC(=O)O)[N+](=O)[O-]`, the growth in test [1] was 96.2%; in test [2], 108%; in test [3] it was 118%; in test [4] it was 103%; in test [5], 123%; in [6], 101%. The growth is 75.6% in test [7], 92% in test [8], 117% in test [9] and 115% in test [10].
With `O=C(c1ccc(O)cc1)c1ccc(O)cc1`, the growth in [1] is 106%; in test [2], 98.1%; in test [3], 95.3%; in test [4], 97.8%; in test [5], 108%; in [6], 98%. The growth was 95.8% in test [7], 96.9% in test [8], 98.8% in test [9] and 108% in test [10].
`[O-][N+](=Nc1cccc(Cl)c1)c1cccc(Cl)c1`: the growth in [1] was 94.5%; in [2], 114%; in [3], 95.9%; in [4], 107%; in test [5], 99%; in test [6], 94.1%. Further, the growth is 148% in test [7], 95.1% in test [8], 109% in test [9] and 116% in test [10].
Consider `CSc1[nH]c(=O)ncc1F`, for which the growth is 101% in test [1]; 99.7% in test [2]; 97.8% in test [3]; 109% in [4]; 106% in [5]; 116% in [6]. For the same compound, the growth is 100% in test [7], 93.3% in [8], 104% in test [9] and 110% in [10].
For the compound `O=S(=O)(O)CC(O)CN1CCN(CCO)CC1` (stereo not given), the growth was 94.2% in [1]; 108% in test [2]; 112% in [3]; 110% in [4]; 114% in test [5]; 86.2% in [6]. Further, the growth in test [7] is 89%; in [8] it was 98.8%; in test [9], 105%; in [10], 106%.
As for `CCOC(=O)c1cc(/C=C/c2cccc(Cl)c2)on1`, the growth in test [1] was 81.1%; in [2] it was 95.1%; in [3] it was 96.1%; in [4], 99.9%; in [5] it was 99.3%; in test [6], 88.8%. The growth in test [7] is 74.6%; in test [8], 104%; in [9], 97.7%; in test [10], 119%.
On to `CC(C)CCCC(=O)O`, for which the growth in [1] is 106%; in [2] it was 101%; in test [3], 93.4%; in [4], 102%; in test [5], 102%; in [6] it was 73.9%. The growth in test [7] was 103%; in [8] it was 105%; in test [9], 116%; in test [10], 112%.
As to `CCN(CC)c1ccc2nc3ccc(=[N+](CC)CC)cc-3oc2c1`, the growth in test [1] was -46.2% (active); in test [2], -46.9% (active); in [3], 10.7%; in test [4] it was 1.25% (active); in test [5], 6.72% (active); in test [6], 15.7%. Besides, the growth in [7] was -29.6% (active); in test [8], 18.5%; in [9], 34.9%; in [10], -69.9% (active).
Take `CCN1C(=O)/C(=C/C=C/N(C)c2ccccc2)SC1=S`: the growth in [1] is 92.9%; in test [2] it was 66.4%; in test [3], 94.6%; in test [4] it was 36.2%; in [5], 94.7%; in test [6] it was 103%. The growth in test [7] is 60.9%; in [8] it was 82.8%; in test [9], 79.8%; in test [10] it was 104%.
As for `CCOc1ccc(/C=C/C(=O)c2ccccc2)cc1`, the growth in test [1] was 106%; in [2] it was 114%; in test [3], 132%; in [4], 102%; in [5], 103%; in test [6], 82.6%. Also, the growth was 76.9% in test [7], 97.5% in test [8], 89.8% in [9] and 116% in [10].
For `Nc1nc(N)c2cc(S(=O)(=O)c3cccc(C(F)(F)F)c3)ccc2n1`, the growth was 53.5% in test [1]; 69.2% in test [2]; 52.1% in test [3]; 76.6% in [4]; 16.8% in [5]; 55.7% in [6]. The growth in test [7] is 63.9%; in test [8], 15.9%; in [9] it was 38.1%; in test [10], 62.5%.
On to `Cc1ccc(/C=C2\SC(=S)N(c3ccc(F)cc3)C2=O)o1`, for which the growth is 88.3% in test [1]; 72.4% in test [2]; 90.2% in test [3]; 83.1% in [4]; 33.7% in test [5]; 87.6% in test [6]. Also, the growth is 70.6% in [7], 87.5% in test [8], 40.2% in test [9] and 92.4% in test [10].
For `O=c1cc(-c2ccccc2)oc2c1ccc1ccccc12`, the growth is 85.2% in [1]; 86.3% in test [2]; 96% in test [3]; 99.5% in test [4]; 97.1% in [5]; 50.5% in test [6]. Besides, the growth is 79.3% in test [7], 73.6% in test [8], 99.4% in [9] and 85.8% in test [10].
Turning to `Nc1nc2c(c(-c3nc(N)nc4c3CCc3ccccc3-4)n1)CCc1ccccc1-2`, the growth in [1] was 97.4%; in [2], 89.9%; in test [3], 115%; in test [4] it was 91.4%; in [5], 117%; in [6], 95.1%. In addition, the growth is 99.1% in [7], 106% in test [8], 110% in [9] and 116% in test [10].
`c1ncc2[nH]cnc2n1`: the growth in test [1] is 104%; in test [2], 99.5%; in [3], 85.7%; in [4], 104%; in test [5] it was 105%; in test [6] it was 89.4%. The growth in [7] was 89.2%; in test [8], 86.7%; in [9], 95.2%; in test [10] it was 101%.
Take `CC(=O)N(C)c1ccc([N+](=O)[O-])cc1`: the growth was 101% in test [1]; 105% in [2]; 114% in test [3]; 111% in test [4]; 117% in test [5]; 94.5% in test [6]. In addition, the growth is 106% in [7], 106% in test [8], 105% in test [9] and 114% in test [10].
`O=C1NC(=O)C2C(=O)NC(=O)C1C21CCc2ccccc21` (stereo not given): the growth in [1] is 91.8%; in test [2], 87.7%; in test [3], 106%; in [4], 94.3%; in test [5], 115%; in test [6] it was 89.5%. For the same compound, the growth was 97.4% in test [7], 103% in test [8], 101% in test [9] and 125% in [10].
